Measurements reported in PubChem BioAssay (NCATS).
Results filed as inconclusive are left out. Activity calls are given as the source filed them. Calls come from the whole dose curve; as a rule, active = well fitted curve in the direction sought with a large enough effect; inconclusive = small, poorly fitted or top-dose-only effect, or another doubt; inactive = no such curve, though single readings can be large; an effect the other way counts as inactive or inconclusive.

Experiments:
[1] = qHTS of pediatric cancer cell lines to identify multiple opportunities for drug repurposing: Primary screen for DAOY cells (AID 1347090); note: nearly all actives have a fitted effect of over 55% in size
Procedure, shortened: (§1)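 Eight- or eleven-point concentration series, 48 h treatment at 37 degrees C in growth media; readout CellTiter-Glo luminescence. Potency and efficacy were taken from the concentration-response curves.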

[2] = qHTS of pediatric cancer cell lines to identify multiple opportunities for drug repurposing: Primary screen for SJ-GBM2 cells (AID 1347091)
Procedure, shortened: as §1

[3] = qHTS of pediatric cancer cell lines to identify multiple opportunities for drug repurposing: Primary screen for A673 cells (AID 1347092); note: nearly all actives have a fitted effect of over 45% in size
Procedure, shortened: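 A673 cells (500-1,000 cells/well in growth media) were pre-incubated 5 h at 37 degrees C, then exposed to compounds for 48 h. Viability was read as CellTiter-Glo luminescence; concentration-response curves came directly from the primary screen.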

[4] = qHTS of pediatric cancer cell lines to identify multiple opportunities for drug repurposing: Primary screen for SK-N-MC cells (AID 1347093)
Procedure, shortened: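 Metabolically active cells were quantified by ATP-dependent luminescence (CellTiter-Glo, 15 min at room temperature) following 48 h treatment. Cells had been plated at 500-1,000 per well and settled for 5 h beforehand.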

[5] = qHTS of pediatric cancer cell lines to identify multiple opportunities for drug repurposing: Primary screen for NB-EBc1 cells (AID 1347095)
Procedure, shortened: (§2)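 Luminescence from CellTiter-Glo served as readout of metabolically active cells after 48 h compound exposure. Titrations: MIPE 11-point, from 0.78 nM; NPC 8-point, from 0.59 nM (final). Concentration-response curves came straight from the primary screen.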

[6] = qHTS of pediatric cancer cell lines to identify multiple opportunities for drug repurposing: Primary screen for BT-37 cells (AID 1347094)
Procedure, shortened: as §2

[7] = qHTS of pediatric cancer cell lines to identify multiple opportunities for drug repurposing: Primary screen for U-2 OS cells (AID 1347096); note: nearly all actives have a fitted effect of over 50% in size
Procedure, shortened: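 Cells (500-1,000/well) in growth media were settled 5 h at 37 degrees C, then given compounds for 48 h. Viability was read as CellTiter-Glo luminescence. Primary runs used MIPE at 11 points (0.78 nM-46 µM) and NPC at 8 points (0.59 nM-46 µM); follow-ups used 11 points.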

[8] = qHTS of pediatric cancer cell lines to identify multiple opportunities for drug repurposing: Primary screen for TC32 cells (AID 1347089); note: nearly all actives have a fitted effect of over 60% in size
Procedure, shortened: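 Luminescent CellTiter-Glo read-out of metabolically active TC32 cells after 48 h compound exposure. Primary: MIPE 11-point, 0.78 nM–46 µM; NPC 8-point, 0.59 nM–46 µM. Confirmatory: 11-point dilutions.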

[9] = qHTS of pediatric cancer cell lines to identify multiple opportunities for drug repurposing: Primary screen for SK-N-SH cells (AID 1347098); note: nearly all actives have a fitted effect of over 65% in size
Procedure, shortened: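 Cells (500-1,000/well) rested 5 h, then received compounds for 48 h; metabolically active cells were measured by CellTiter-Glo luminescence. Final concentrations spanned up to 46 µM (MIPE, 11-point) or 0.59 nM-46 µM (NPC, 8-point) in primary screens, 11-point in follow-ups.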

[10] = qHTS of pediatric cancer cell lines to identify multiple opportunities for drug repurposing: Primary screen for Saos-2 cells (AID 1347097); note: nearly all actives have a fitted effect of over 40% in size
Procedure, shortened: as §2
Potency is the fitted concentration of half-maximal effect.

Row | Structure (SMILES) | Potency [1] | Potency [2] | Potency [3] | Potency [4] | Potency [5] | Potency [6] | Potency [7] | Potency [8] | Potency [9] | Potency [10]
1 | Cc1c(C(=O)c2cccc3ccccc23)c2cccc3c2n1[C@H](CN1CCOCC1)CO3 | 23.5 µM (active) | 14.8 µM (active) | 23.5 µM (active) | 10.5 µM (active) | 20.9 µM (active) | – | – | – | – | –
2 | CC[C@@H](C(N)=O)N1CCCC1=O | inactive | inactive | – | 26.4 µM (active) | inactive | inactive | inactive | – | – | –
3 | C=CCC1=C(C)C(OC(=O)C2C(C=C(C)C)C2(C)C)CC1=O (centres undefined) | – | – | 48.6 µM (active) | 38.6 µM (active) | 68.6 µM (active) | – | – | inactive | inactive | –
4 | CCc1c(C(=O)C(N)=O)c2c(OCC(=O)O)cccc2n1Cc1ccccc1 | – | inactive | – | – | inactive | inactive | inactive | inactive | inactive | inactive
5 | CC=C(C)C(=O)O[C@H]1C(C)=C2[C@@H]3OC(=O)[C@@](C)(O)[C@@]3(O)[C@@H](OC(=O)CCC)C[C@](C)(OC(C)=O)[C@@H]2[C@@H]1OC(=O)CCCCCCC | 0.469 µM (active) | 0.0418 µM (active) | 0.0235 µM (active) | 0.0187 µM (active) | 0.118 µM (active) | 0.0172 µM (active) | 0.296 µM (active) | – | 0.136 µM (active) | 0.0743 µM (active)
6 | CC(=O)OCC1=C(C(=O)O)N2C(=O)[C@@H](N)[C@@H]2SC1 | inactive | 2.35 µM (active) | 0.187 µM (active) | 23.5 µM (active) | – | 1.22 µM (active) | inactive | – | – | 0.935 µM (active)
7 | COc1cc2cc(c1Cl)N(C)C(=O)C[C@H](OC(=O)C(C)C)[C@]1(C)O[C@H]1[C@H](C)[C@@H]1C[C@@](O)(NC(=O)O1)[C@H](OC)C=CC=C(C)C2 | – | – | 0.001 µM (active) | 0.001 µM (active) | 0.001 µM (active) | 3.85 µM (active) | inactive | 0.208 µM (active) | – | 0.662 µM (active)
8 | CCN1CCN(C(=O)Cc2ccc(Nc3ncc(F)c(Nc4ccc(C(=O)Nc5ccccc5Cl)cc4)n3)cc2)CC1 | 3.72 µM (active) | 2.35 µM (active) | 2.96 µM (active) | 5.26 µM (active) | 5.26 µM (active) | 12.2 µM (active) | 7.43 µM (active) | – | 21.5 µM (active) | 4.69 µM (active)
9 | CC(C)[C@H]1C(=O)N[C@H](CO)Cc2c[nH]c3cccc(c23)N1C | – | – | – | – | inactive | inactive | inactive | inactive | inactive | –
10 | C=C[C@@H]1CN2CCC1C[C@@H]2[C@@H](O)c1ccnc2ccccc12 (some centres undefined) | – | – | 18.7 µM (active) | 9.35 µM (active) | – | – | – | inactive | 30.4 µM (active) | 26.4 µM (active)
11 | C=CC(=O)NCNC(=O)C=C | inactive | inactive | inactive | inactive | inactive | inactive | inactive | – | inactive | inactive
12 | COC1=C[C@@H]2[C@@H]3Cc4ccc(OC)c(O)c4[C@]2(CCN3C)CC1=O | – | – | 1.48 µM (active) | 13.2 µM (active) | 20.9 µM (active) | – | inactive | inactive | 6.07 µM (active) | inactive
13 | NC1CC1c1ccccc1 (centres undefined) | inactive | inactive | inactive | inactive | inactive | inactive | inactive | – | inactive | –
14 | CC(=O)O[C@@]12CO[C@H]1C[C@H](O)[C@@]1(C)C(=O)[C@H](O)C3=C(C)[C@@H](O)C[C@@](O)([C@@H](OC(=O)c4ccccc4)[C@@H]21)C3(C)C | 18.7 µM (active) | 1.48 µM (active) | 1.48 µM (active) | 1.32 µM (active) | 2.09 µM (active) | – | – | – | – | 2.64 µM (active)
15 | CC(C)(O)C=CC(=O)[C@](C)(O)[C@H]1[C@H](O)C[C@]2(C)[C@@H]3CC=C4[C@@H](C=C(O)C(=O)C4(C)C)[C@]3(C)C(=O)C[C@@]12C | 0.187 µM (active) | 0.209 µM (active) | 0.187 µM (active) | 0.0332 µM (active) | 0.332 µM (active) | 1.37 µM (active) | 0.148 µM (active) | – | 0.152 µM (active) | 0.105 µM (active)
16 | CCNC(=O)CC1N=C(c2ccc(Cl)cc2)c2cc(OC)ccc2-n2c(C)nnc21 (centres undefined) | – | – | 2.96 µM (active) | 2.96 µM (active) | 20.9 µM (active) | – | inactive | inactive | 15.2 µM (active) | –
17 | O=c1[nH]c2ccc(Cl)cc2c(N[C@@H]2CN3CCC2CC3)c1-c1nc2ccccc2[nH]1 | 0.743 µM (active) | 0.0469 µM (active) | 0.296 µM (active) | 0.0332 µM (active) | 0.0418 µM (active) | 5.44 µM (active) | 0.187 µM (active) | – | 9.61 µM (active) | 0.418 µM (active)
18 | CCNC(=O)C[C@@H]1N=C(c2ccc(Cl)cc2)c2cc(OC)ccc2-n2c(C)nnc21 | 5.9 µM (active) | 5.9 µM (active) | 0.59 µM (active) | 1.32 µM (active) | 10.5 µM (active) | 7.69 µM (active) | – | – | – | 4.69 µM (active)
19 | COc1ccc2c(c[n+](C)c3c4cc5c(cc4ccc23)OCO5)c1OC | 23.5 µM (active) | 11.8 µM (active) | 3.72 µM (active) | 5.9 µM (active) | 5.26 µM (active) | 17.2 µM (active) | – | – | 12.1 µM (active) | 9.35 µM (active)
20 | C[C@](O)(COc1ccc(C#N)cc1)C(=O)Nc1ccc(C#N)c(C(F)(F)F)c1 | – | – | – | – | – | – | inactive | inactive | – | –
21 | O=C1C=CC[C@@H]2[C@H]3CCCN4CCC[C@@H](CN12)[C@@H]34 | – | – | – | – | – | – | inactive | – | – | inactive
22 | CC=C(C)C(=O)N[C@@H](c1ccccc1)[C@@H](O)C(=O)O[C@H]1C[C@@]2(O)[C@@H](OC(=O)c3ccccc3)[C@@H]3[C@]4(OC(C)=O)CO[C@@H]4C[C@H](O)[C@@]3(C)C(=O)[C@H](OC(C)=O)C(=C1C)C2(C)C | 0.0037 µM (active) | – | – | 0.001 µM (active) | – | – | inactive | – | – | 0.0132 µM (active)
23 | Nc1ccc(Sc2ccc(N)cc2)cc1 | inactive | inactive | – | inactive | inactive | inactive | inactive | – | inactive | –
24 | O=C(NCC1CCOCC1)c1cnc(Nc2ccc(Cl)cc2Cl)nc1C(F)(F)F | 18.7 µM (active) | – | 18.7 µM (active) | 3.32 µM (active) | – | – | inactive | – | 6.07 µM (active) | –
25 | C[C@]12CC[C@H](O)CC1=CC[C@H]1[C@H]3CCC(=O)[C@@]3(C)CC[C@@H]12 | 23.5 µM (active) | – | 18.7 µM (active) | 16.6 µM (active) | – | inactive | – | – | inactive | –
